Results as given in paper PMC7862700, “An all-to-all approach to the identification of sequence-specific readers for epigenetic DNA modifications on cytosine”.

Experiments:
Assay in all cases: DAPPL (digital affinity profiling via proximity ligation, sequencing); 10 mM Tris-HCl pH 7.5, 50 mM NaCl, 1 mM DTT, 4% glycerol, room temperature, 30 min; GST-TFs on glutathione beads, 16-mer random dsDNA library, 0.1% formaldehyde crosslink after washing; high values mean tight binding
Settings in all cases: protein: recombinant; tags: N-terminal GST; dsDNA, one strand shown
FLI1 = target: T1, FLI1 (Homo sapiens, UniProt Q01543 1-452)
T1 sequence: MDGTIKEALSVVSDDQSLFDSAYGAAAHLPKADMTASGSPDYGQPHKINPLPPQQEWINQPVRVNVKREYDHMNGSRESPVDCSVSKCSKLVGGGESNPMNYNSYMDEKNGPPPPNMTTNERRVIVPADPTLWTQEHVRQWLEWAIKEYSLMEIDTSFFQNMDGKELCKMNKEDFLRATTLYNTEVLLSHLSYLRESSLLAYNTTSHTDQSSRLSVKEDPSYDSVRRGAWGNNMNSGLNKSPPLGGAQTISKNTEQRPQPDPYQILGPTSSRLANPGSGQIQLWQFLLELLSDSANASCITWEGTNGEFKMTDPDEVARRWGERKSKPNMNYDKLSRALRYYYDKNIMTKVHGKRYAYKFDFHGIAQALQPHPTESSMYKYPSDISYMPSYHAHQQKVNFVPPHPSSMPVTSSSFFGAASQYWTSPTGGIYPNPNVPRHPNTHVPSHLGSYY
Procedure, shortened: (§1)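 Binding signal is defined as a hexamer's read frequency for one factor over its frequency for the tag-only sample. To obtain reads, GST-fused human transcription factors were expressed in yeast, captured on glutathione beads, barcoded with DNA and pooled with that sample. Pools met 200 nmole of a 16-mer random double-stranded DNA library in Tris/NaCl/DTT/glycerol buffer for 30 min at room temperature before washing, 0.1% formaldehyde crosslinking, proximity ligation (BsaI/T4 ligase, 1 h, 37 °C), PCR and Illumina NextSeq500 sequencing.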

ELK1 = target: T2, ELK1 (Homo sapiens, UniProt P19419 1-428)
T2 sequence: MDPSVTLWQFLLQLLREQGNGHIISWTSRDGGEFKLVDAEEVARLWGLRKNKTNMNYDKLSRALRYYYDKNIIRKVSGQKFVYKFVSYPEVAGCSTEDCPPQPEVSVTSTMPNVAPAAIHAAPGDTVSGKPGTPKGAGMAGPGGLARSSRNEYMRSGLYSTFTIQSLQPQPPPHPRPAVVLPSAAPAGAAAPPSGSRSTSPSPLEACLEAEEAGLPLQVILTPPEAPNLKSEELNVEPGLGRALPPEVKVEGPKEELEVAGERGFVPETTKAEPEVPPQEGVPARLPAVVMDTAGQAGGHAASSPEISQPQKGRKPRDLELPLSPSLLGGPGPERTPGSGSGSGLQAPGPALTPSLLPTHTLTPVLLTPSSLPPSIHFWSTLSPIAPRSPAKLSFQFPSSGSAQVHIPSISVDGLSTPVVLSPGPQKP
Procedure, shortened: as §1

GABPA = target: T3, GABPA (Homo sapiens, UniProt Q06546 1-454)
T3 sequence: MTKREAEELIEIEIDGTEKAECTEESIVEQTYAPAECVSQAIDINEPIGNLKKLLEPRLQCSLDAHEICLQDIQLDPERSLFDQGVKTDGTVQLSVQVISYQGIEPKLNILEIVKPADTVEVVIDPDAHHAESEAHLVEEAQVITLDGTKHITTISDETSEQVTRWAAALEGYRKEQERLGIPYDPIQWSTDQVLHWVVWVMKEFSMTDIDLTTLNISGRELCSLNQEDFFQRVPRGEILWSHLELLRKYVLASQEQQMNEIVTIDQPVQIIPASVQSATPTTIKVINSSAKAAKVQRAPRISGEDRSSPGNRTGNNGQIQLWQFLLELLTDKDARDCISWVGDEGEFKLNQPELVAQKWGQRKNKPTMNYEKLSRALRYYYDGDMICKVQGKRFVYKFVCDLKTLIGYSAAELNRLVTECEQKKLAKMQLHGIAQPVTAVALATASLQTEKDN
Procedure, shortened: as §1

ERG = target: T4, ERG (Homo sapiens, UniProt P11308 1-479)
T4 sequence: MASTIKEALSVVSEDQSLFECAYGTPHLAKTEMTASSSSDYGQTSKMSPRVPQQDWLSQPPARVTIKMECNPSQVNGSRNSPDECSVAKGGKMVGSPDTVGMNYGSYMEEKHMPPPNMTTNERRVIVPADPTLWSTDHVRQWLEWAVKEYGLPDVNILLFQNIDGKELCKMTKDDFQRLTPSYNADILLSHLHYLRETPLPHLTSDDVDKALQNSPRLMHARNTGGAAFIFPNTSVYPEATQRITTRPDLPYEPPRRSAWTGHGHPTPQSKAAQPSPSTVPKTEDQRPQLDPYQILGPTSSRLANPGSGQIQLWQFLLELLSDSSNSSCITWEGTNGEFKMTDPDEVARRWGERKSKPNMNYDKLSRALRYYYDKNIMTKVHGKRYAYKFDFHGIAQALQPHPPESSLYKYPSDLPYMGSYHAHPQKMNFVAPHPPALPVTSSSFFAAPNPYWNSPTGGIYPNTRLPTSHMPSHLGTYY
Procedure, shortened: as §1

ELF1 = ELF1 (Homo sapiens, UniProt P32519 1-619)
Procedure, shortened: as §1

EHF = target: T5, EHF (Homo sapiens, UniProt Q9NZC4 1-300)
T5 sequence: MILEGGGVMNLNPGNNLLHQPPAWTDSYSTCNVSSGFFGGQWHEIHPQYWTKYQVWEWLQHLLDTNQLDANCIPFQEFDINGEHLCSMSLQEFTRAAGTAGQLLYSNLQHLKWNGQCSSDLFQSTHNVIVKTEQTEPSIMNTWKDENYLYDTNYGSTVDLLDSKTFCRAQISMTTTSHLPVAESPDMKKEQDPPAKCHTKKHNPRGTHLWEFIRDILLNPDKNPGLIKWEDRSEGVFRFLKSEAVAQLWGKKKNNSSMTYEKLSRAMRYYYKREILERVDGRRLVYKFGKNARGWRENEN
Procedure, shortened: as §1

SPI1 = SPI1 (Homo sapiens, UniProt P17947 1-270)
Procedure, shortened: as §1

SPIB = SPIB (Homo sapiens, UniProt Q01892 1-262)
Procedure, shortened: as §1

ELK3 = target: T6, ELK3 (Homo sapiens, UniProt P41970 1-407)
T6 sequence: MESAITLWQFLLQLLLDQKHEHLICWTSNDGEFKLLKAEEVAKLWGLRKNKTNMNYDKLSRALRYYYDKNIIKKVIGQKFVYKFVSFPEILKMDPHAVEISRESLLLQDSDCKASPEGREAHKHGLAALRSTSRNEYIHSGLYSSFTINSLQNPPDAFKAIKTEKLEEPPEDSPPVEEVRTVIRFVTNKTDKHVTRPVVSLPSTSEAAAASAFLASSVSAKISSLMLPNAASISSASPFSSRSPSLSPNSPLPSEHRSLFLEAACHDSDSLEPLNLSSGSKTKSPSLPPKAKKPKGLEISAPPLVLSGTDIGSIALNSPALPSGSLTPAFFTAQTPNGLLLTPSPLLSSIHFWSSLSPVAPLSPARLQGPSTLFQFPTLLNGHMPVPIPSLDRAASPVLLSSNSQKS
Procedure, shortened: as §1

FEV = target: T7, FEV (Homo sapiens, UniProt Q99581 1-238)
T7 sequence: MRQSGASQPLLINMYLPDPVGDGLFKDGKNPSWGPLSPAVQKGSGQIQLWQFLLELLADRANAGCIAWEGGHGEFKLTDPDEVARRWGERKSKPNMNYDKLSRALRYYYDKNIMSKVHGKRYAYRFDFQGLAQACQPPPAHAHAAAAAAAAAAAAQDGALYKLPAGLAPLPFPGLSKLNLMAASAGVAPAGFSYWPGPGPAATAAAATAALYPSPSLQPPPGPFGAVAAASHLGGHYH
Procedure, shortened: as §1

ETV5 = ETV5 (Homo sapiens, UniProt P41161 1-510)
Procedure, shortened: as §1

SPIC = target: T8, SPIC (Homo sapiens, UniProt Q8N5J4 1-248)
T8 sequence: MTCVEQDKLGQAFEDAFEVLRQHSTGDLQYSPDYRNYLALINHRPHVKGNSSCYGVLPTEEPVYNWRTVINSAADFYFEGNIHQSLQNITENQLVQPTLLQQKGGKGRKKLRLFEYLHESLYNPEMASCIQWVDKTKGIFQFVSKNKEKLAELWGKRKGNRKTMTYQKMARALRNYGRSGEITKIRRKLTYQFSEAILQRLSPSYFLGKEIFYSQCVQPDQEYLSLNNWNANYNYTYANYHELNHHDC
Procedure, shortened: as §1

ELF4 = ELF4 (Homo sapiens, UniProt Q99607 1-663)
Procedure, shortened: as §1

ELK4 = target: T9, ELK4 (Homo sapiens, UniProt P28324-2 1-405)
T9 sequence: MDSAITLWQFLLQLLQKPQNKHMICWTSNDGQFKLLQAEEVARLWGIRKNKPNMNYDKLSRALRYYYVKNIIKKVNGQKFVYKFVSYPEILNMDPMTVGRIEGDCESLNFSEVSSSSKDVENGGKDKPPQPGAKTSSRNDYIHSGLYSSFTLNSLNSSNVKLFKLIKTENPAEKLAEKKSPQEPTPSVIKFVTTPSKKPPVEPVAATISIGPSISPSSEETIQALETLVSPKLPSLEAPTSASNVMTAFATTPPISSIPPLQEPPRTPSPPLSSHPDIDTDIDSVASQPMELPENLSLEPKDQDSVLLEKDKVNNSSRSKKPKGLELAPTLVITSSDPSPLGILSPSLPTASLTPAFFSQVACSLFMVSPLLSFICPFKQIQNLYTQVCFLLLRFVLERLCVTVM
Procedure, shortened: as §1

ETV2 = target: T10, ETV2 (Homo sapiens, UniProt O00321 1-342)
T10 sequence: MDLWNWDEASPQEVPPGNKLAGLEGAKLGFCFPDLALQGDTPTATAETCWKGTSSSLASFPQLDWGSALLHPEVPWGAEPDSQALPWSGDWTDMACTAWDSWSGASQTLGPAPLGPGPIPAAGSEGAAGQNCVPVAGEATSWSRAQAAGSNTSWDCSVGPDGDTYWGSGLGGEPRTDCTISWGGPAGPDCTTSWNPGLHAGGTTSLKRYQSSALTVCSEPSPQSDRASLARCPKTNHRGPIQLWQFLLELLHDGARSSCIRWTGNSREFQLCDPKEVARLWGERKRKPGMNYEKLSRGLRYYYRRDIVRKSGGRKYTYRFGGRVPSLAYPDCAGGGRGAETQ
Procedure, shortened: as §1

ELF3 = target: T11, ELF3 (Homo sapiens, UniProt P78545 1-371)
T11 sequence: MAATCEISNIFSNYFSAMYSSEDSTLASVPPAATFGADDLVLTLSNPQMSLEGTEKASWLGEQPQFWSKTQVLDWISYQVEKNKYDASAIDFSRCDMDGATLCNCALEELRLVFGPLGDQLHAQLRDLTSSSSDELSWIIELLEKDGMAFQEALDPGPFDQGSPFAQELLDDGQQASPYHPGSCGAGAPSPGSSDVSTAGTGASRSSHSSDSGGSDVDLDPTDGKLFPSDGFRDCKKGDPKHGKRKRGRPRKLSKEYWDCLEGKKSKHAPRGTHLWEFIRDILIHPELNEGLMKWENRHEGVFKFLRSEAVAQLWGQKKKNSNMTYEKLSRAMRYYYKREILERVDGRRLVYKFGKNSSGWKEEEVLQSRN
Procedure, shortened: as §1

ETV1 = ETV1 (Homo sapiens, UniProt P50549 1-477)
Procedure, shortened: as §1

ETV5, sequence (P41161 whole entry): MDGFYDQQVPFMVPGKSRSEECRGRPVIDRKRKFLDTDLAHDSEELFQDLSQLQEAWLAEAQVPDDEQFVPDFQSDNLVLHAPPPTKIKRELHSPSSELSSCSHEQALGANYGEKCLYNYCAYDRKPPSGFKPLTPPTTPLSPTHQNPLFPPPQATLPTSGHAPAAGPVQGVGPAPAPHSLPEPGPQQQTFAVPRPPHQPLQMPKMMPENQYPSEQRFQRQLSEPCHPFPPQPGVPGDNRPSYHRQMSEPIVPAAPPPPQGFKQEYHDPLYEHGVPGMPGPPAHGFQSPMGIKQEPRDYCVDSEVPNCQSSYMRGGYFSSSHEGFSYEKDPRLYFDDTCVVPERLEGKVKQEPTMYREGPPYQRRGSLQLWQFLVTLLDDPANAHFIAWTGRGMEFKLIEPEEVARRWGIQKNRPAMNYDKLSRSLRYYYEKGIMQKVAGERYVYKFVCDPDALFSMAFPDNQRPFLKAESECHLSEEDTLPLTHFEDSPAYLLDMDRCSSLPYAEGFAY
ETV1, sequence (P50549 whole entry): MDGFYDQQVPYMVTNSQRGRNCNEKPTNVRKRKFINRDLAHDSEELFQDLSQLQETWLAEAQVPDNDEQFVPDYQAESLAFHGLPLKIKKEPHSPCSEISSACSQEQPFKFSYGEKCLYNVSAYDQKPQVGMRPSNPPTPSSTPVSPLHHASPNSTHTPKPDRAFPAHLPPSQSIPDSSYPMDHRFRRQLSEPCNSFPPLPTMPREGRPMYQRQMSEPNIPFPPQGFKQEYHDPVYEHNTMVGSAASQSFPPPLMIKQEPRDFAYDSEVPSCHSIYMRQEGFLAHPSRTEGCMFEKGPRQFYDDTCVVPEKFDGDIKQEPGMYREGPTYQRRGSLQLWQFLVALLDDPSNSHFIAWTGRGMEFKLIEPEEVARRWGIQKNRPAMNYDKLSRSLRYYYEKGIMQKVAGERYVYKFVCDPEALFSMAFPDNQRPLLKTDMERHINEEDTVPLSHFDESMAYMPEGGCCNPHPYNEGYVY
ELF4, sequence (Q99607 whole entry): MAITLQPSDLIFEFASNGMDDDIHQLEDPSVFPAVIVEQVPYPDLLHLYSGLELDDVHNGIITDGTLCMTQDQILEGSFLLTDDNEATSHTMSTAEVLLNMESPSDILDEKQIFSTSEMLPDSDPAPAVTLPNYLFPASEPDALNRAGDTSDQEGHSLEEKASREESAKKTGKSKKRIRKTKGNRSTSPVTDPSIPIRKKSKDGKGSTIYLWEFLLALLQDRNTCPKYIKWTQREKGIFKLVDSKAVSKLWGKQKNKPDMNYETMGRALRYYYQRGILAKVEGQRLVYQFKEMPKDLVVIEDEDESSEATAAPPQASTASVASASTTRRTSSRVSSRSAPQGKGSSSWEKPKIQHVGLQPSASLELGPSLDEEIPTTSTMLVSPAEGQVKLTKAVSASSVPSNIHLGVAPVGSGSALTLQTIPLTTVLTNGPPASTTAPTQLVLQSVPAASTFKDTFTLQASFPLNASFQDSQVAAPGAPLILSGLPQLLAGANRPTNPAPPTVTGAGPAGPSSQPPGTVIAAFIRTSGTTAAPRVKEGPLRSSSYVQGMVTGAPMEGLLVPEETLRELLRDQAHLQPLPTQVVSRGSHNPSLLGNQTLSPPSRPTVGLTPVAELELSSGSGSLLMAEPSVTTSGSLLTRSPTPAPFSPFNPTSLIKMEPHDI
SPIB, sequence (Q01892 whole entry): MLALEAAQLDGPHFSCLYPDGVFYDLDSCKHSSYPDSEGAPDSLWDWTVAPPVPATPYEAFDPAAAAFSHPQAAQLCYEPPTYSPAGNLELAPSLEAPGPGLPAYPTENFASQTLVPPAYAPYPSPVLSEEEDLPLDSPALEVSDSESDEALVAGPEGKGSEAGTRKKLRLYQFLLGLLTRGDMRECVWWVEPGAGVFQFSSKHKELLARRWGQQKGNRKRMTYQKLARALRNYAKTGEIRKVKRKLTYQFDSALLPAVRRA
ELF1, sequence (P32519 whole entry): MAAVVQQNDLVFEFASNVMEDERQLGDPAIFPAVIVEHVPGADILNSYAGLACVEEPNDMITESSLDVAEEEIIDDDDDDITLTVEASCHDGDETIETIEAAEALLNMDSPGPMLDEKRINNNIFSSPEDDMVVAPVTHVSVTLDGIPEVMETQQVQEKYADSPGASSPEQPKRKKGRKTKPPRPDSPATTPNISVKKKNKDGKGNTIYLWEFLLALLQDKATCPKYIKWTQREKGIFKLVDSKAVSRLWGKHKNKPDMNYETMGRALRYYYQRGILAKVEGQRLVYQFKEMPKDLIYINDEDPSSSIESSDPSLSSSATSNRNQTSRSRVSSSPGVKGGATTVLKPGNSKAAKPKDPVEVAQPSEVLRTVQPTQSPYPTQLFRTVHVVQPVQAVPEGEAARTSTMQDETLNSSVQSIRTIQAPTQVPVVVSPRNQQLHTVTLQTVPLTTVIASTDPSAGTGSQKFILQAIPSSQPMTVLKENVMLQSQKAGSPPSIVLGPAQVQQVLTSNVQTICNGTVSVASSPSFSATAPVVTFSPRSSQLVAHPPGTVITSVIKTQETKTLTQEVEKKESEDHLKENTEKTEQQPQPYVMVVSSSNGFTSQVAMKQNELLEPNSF

Sequence	binding signal (FLI1)	binding signal (ELK1)	binding signal (GABPA)	binding signal (ERG)	binding signal (ELF1)	binding signal (EHF)	binding signal (SPI1)	binding signal (SPIB)	binding signal (ELK3)	binding signal (FEV)	binding signal (ETV5)	binding signal (SPIC)	binding signal (ELF4)	binding signal (ELK4)	binding signal (ETV2)	binding signal (ELF3)	binding signal (ETV1)
GTCCTT	1.16 fold enrichment (6-mer frequency, TF over GST control)	1.2 fold enrichment (6-mer frequency, TF over GST control)	1.28 fold enrichment (6-mer frequency, TF over GST control)	1.22 fold enrichment (6-mer frequency, TF over GST control)	1.26 fold enrichment (6-mer frequency, TF over GST control)	1.28 fold enrichment (6-mer frequency, TF over GST control)	1.29 fold enrichment (6-mer frequency, TF over GST control)	1.34 fold enrichment (6-mer frequency, TF over GST control)	1.25 fold enrichment (6-mer frequency, TF over GST control)	1.29 fold enrichment (6-mer frequency, TF over GST control)	1.19 fold enrichment (6-mer frequency, TF over GST control)	1.23 fold enrichment (6-mer frequency, TF over GST control)	1.21 fold enrichment (6-mer frequency, TF over GST control)	1.15 fold enrichment (6-mer frequency, TF over GST control)	1.31 fold enrichment (6-mer frequency, TF over GST control)	1.16 fold enrichment (6-mer frequency, TF over GST control)	1.13 fold enrichment (6-mer frequency, TF over GST control)
CATCAC	1.1 fold enrichment (6-mer frequency, TF over GST control)	1.1 fold enrichment (6-mer frequency, TF over GST control)	1.18 fold enrichment (6-mer frequency, TF over GST control)	1.15 fold enrichment (6-mer frequency, TF over GST control)	1.19 fold enrichment (6-mer frequency, TF over GST control)	1.13 fold enrichment (6-mer frequency, TF over GST control)	1.11 fold enrichment (6-mer frequency, TF over GST control)	1.11 fold enrichment (6-mer frequency, TF over GST control)	1.05 fold enrichment (6-mer frequency, TF over GST control)	1.16 fold enrichment (6-mer frequency, TF over GST control)	1.13 fold enrichment (6-mer frequency, TF over GST control)	1.26 fold enrichment (6-mer frequency, TF over GST control)	1.12 fold enrichment (6-mer frequency, TF over GST control)	1.29 fold enrichment (6-mer frequency, TF over GST control)	1.11 fold enrichment (6-mer frequency, TF over GST control)	1.14 fold enrichment (6-mer frequency, TF over GST control)	1.1 fold enrichment (6-mer frequency, TF over GST control)
